# Only a selection was taken, and hits are over-represented in it overall.
# RGS12 GoLoco inh = inhibitors of human Gai1-RGS12 GoLoco interaction (red fluorophore); Gai1:RGS12 GoLoco peptide FP, rhodamine, 10 min; Potency, µM (titrated, usually from 61.6 µM), for the others: at the top dose activity, negative = inhibition, actives largely listed as inhibitors; actives 0.44% (n = 230,000); active means well fitted inhibition curve with a large enough effect, not every such curve was filed as active; inactive means no such curve, though single readings can be large or run the other way; further: nearly all actives have a fitted effect of over 30% in size
# APEX1 inh = blocks human APE1 abasic DNA cleavage. AID 2517. P27695. recombinant APE1, TAMRA/BHQ-2 abasic DNA cleavage fluorescence. Potency, µM (titrated, usually from 65.8 µM), inactives show at the highest dose activity change, negative = inhibition, actives largely listed as inhibitors. actives 0.35% (n = 350,000);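 further: plate controls were vehicle for no effect and reference inhibitor for full effect; nearly all actives have a fitted effect of over 55% in size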
#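 Readout is kinetic fluorescence (ex 525, em 598 nm) from cleavage of 50 nM TAMRA/BHQ-2 THF abasic duplex by 0.75 nM APE1, compound added 15 min beforehand at RT.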
# JMJD2E inh = JMJD2E (human) inhibition; B2RXH2; JMJD2E catalytic domain, FDH-coupled NADH fluorescence (FDH is formaldehyde dehydrogenase); Potency, µM (highest dose often 57.1 µM), without a hit: top-dose activity change, negative = inhibition, actives largely listed as inhibitors; actives 1.6% (n = 230,000); AID 2147; active means well fitted inhibition curve with a large enough effect, not every such curve was filed as active; inconclusive means small, poorly fitted or top-dose-only effect, or another doubt; inactive means no such curve, though single readings can be large or run the other way;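 further: 0% = wells with enzyme and -100% = buffer wells without enzyme; nearly all actives have a fitted effect of over 50% in size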
# RECQ1 inh = RECQ1 (human) helicase inhibition; AID 2549; RECQ1 DNA unwinding, red fluorescence kinetic read; actives 0.54% (n = 240,000); Potency, µM (series often up to 57.3 µM), for inactives: at the highest dose activity, negative = inhibition, usual class: inhibitors;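 further: plate controls were vehicle for no effect and no enzyme for full effect; nearly all actives have a fitted effect of over 30% in size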
# Target sequence (P46063 whole entry, looked up): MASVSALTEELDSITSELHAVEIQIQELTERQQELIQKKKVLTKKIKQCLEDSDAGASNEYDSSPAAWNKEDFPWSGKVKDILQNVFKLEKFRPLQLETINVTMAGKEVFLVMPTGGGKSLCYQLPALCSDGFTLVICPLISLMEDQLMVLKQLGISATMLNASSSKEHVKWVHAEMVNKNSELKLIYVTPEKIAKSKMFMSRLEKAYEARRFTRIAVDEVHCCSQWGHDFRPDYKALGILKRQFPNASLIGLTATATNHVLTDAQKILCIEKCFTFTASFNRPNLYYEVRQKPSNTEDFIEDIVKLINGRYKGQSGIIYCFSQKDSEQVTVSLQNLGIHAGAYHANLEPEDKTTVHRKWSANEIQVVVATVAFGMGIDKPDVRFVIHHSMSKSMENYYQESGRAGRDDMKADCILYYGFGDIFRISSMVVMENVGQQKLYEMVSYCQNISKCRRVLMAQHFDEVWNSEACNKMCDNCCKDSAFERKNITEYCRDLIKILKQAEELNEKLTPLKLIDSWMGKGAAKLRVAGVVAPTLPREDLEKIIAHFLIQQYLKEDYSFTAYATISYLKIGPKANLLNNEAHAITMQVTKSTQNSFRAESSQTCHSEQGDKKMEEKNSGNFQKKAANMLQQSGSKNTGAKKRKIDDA
#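 RECQ1T1 50 nM; forked duplex (20 bp + 30-nt ss tails) 200 nM, ATP 2 mM final; pH 8.0, 2 mM MgCl2, 2.5 ug/ml poly(dI-dC); 15 min compound preincubation; discontinuous kinetic read over 2 h at RT.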
# L3MBTL1 inh = L3MBTL1 (human) inhibition; AlphaScreen L3MBTL1–H3K9me1 peptide binding; Potency, µM (doses to about 57.1 µM), for the others: at the top dose activity, negative = inhibition, usual class: inhibitors; actives 0.66% (n = 230,000); Q9Y468; further: nearly all actives have a fitted effect of over 60% in size
#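 AlphaScreen proximity signal between nickel-chelate acceptor and streptavidin donor beads (final 10 ug/mL) reports binding of 50 nM L3MBTL1 to 75 nM biotin-H3 K9me1 peptide; complex incubated with compounds 30 min at room temperature; cefsulodin titration as control.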
# BLM helicase inh = inhibitors of human Bloom syndrome helicase BLM; P54132; Potency, µM (highest dose often 56.1 µM), for the others: at the highest dose activity change, negative = inhibition, most hits filed as inhibitors; recombinant BLM DNA unwinding, fluorescence dequenching; actives 0.2% (n = 350,000);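 further: plate controls were vehicle for no effect and no enzyme for full effect; nearly all actives have a fitted effect of over 35% in size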
# Active calls of the source: *; i = inactive; u = inconclusive; x = not tested or not shown; ! = a repeat was not active; [ ] = dose if it differs, or a comment. Unless noted, the call rests on the fitted dose curve; in most records, active means well fitted curve in the direction sought with a large enough effect; inconclusive means small, poorly fitted or top-dose-only effect, or another doubt; inactive means no such curve, though single readings can be large; an effect the other way counts as inactive or inconclusive. Unless noted, on the % scale 0 is the no-effect control and ±100 the full control effect; potency means the concentration at half of the fitted maximal effect.
SMILES,RGS12 GoLoco inh,APEX1 inh,JMJD2E inh,RECQ1 inh,L3MBTL1 inh,BLM helicase inh
CCCn1c(-c2ccc(F)cc2)nc2c(NC(C)CN(C)C)nc(C)nc21 (stereo not drawn),6.6%,11.4%,u,i,x,-8.9%
C[C@]12CCC(=O)C=C1CC[C@@H]1[C@@H]2[C@@H](O)C[C@@]2(C)[C@H]1CC[C@]2(O)C(=O)COP(=O)(O)O,x,x,x,x,x,1.2%
Cc1cc(C(=O)N/N=C/c2cc(Cl)cc([N+](=O)[O-])c2O)c2ccccc2n1,15.0%,-4.4%,5.62µM*,-9.9%,u,6.0%
O=S(=O)(c1cccc2c(I)cccc12)N1CCCNCC1,8.0%,5.1%,2.0%,-5.4%,x,32.7%
CN1CCN(C(c2ccccn2)c2cc(Cl)c3cccnc3c2O)CC1 (stereo not drawn),-0.5%,0.0%,25.1µM*,-2.9%,14.1µM*,-6.5%
O=c1c2nc(Br)n([C@@H]3O[C@@H]4CO[P@@](O)(=S)O[C@H]4[C@H]3O)c2nc2[nH]c(-c3ccccc3)cn12,x,12.6µM*,x,-1.4%,x,-6.2%
Cc1nn(C(C)C(=O)NC2CCC(C)CC2)c(=O)c2c1sc1ccccc12 (stereo not drawn),x,x,x,x,x,66.5%
CC(=O)Nc1nc2ccccc2n1CCOc1ccccc1,23.9%,2.9%,u,i,-29.5%[11.4 µM],0.1%
CCCCCCCCOc1ccc(C2OC34CCCCC3C(C#N)(C#N)C2(C#N)C(=N)O4)cc1 (stereo not drawn),28.2µM*,-2.0%,u,-5.2%,-3.0%,-11.1%
Nc1ccc2nc(-c3ccc(-c4nc5ccc(N)cc5[nH]4)cc3)[nH]c2c1,x,-41.5%,x,x,x,-20.5%
CN1CCN(c2cc(-c3cc(O)c4ncccc4c3)ccn2)CC1,x,26.9%,x,x,28.2µM*,x
CCc1ccc2oc(-c3cc(NC(=O)c4cccnc4)cc(C)c3O)nc2c1,x,x,x,x,x,-3.7%
CCOC(=O)c1nnn(CC(=O)N2N=C(c3ccc(Cl)cc3)CC2c2ccc(OC)cc2)c1C(=O)OCC (stereo not drawn),-1.0%,-1.9%,31.6µM*,i,-6.3%,3.0%
Clc1ccc(-n2nnc(-c3cccnc3)n2)cc1Cl,0.3%,5.7%,2.7%,-7.7%,42.2%,4.2%
Cc1cc2cc(CNS(=O)(=O)c3ccc4ccccc4c3)ccc2n1C,-61.5%,-8.1%,-27.5%,u,-14.3%,-12.4%
Cc1cc(C)nc(SCc2ccc(C(=O)N/N=C/c3cccc(O)c3O)cc2)n1,12.7%,3.7%,3.16µM*,2.9%,-11.7%,-22.0%
Cc1ccc([N+](=O)[O-])c(C)[n+]1C,-9.3%,-4.8%,17.8µM*,-5.7%,u,-8.5%
COc1cccc2cc(-c3cn4c(n3)sc3cc(F)ccc34)c(=O)oc12,x,x,x,x,x,-2.7%
CCOc1ccccc1N1CSC2=C(C#N)C(c3c(OC)ccc4ccccc34)CC(=O)N2C1 (stereo not drawn),-12.2%,-3.7%,7.94µM*,u,-14.5%,-8.4%
Nc1cc2c(cc1[N+](=O)[O-])OCCO2,-1.9%,5.2%,-2.3%,-0.4%,-3.6%,1.4%
COc1ccc2c(c1)O[C@@H](c1ccc3c(c1)OCO3)[C@H](OC(=O)N[C@H]1CCCc3ccccc31)C2=O,8.9%,1.5%,5.6%,i,x,-2.5%
COc1cc([N+](=O)[O-])cc(/C=N/NC(=O)c2cccnc2)c1O,-0.2%,21.5%,8.91µM*,-9.7%,14.1µM*,-12.3%
Cc1cccc(NC(=O)CCC(=O)N/N=C/c2cc([N+](=O)[O-])ccc2O)c1,63.0%,11.0%,10µM*,-8.4%,9.6%,6.7%
N#Cc1c(NC(=O)c2ccccc2Cl)n(Cc2ccccc2)c2nc3ccccc3nc12,117.7%,1.9%,u,u,10.3%,14.1µM*
Cc1nnsc1C(=O)N/N=C/c1ccc2ccccc2c1O,x,0.7%,22.4µM*,-1.9%,2µM*,-3.1%
SMILES,RGS12 GoLoco inh,APEX1 inh,JMJD2E inh,RECQ1 inh,L3MBTL1 inh,BLM helicase inh
CC1=NN(c2ccc(C(=O)OC(C)C)cc2)C(=O)/C1=C\C=C\c1ccco1,22.1%,7.7%,3.9%,5.7%,6.31µM*,-11.8%
O[C@@H]1COC2[C@@H](O)CO[C@@H]21 (stereo partly drawn),x,-1.2%,x,-6.8%,x,0.8%
O=C1CC(c2ccccc2C(F)(F)F)c2c(c3ccccc3[nH]c2=O)O1 (stereo not drawn),x,x,x,x,x,0.9%
C[n+]1ccccc1C1CCCC/C1=N\NC(N)=S (stereo not drawn),10µM*,-5.1%,-14.8%,i,x,0.1%
CCN(CC)C(=O)N1CCN(C)CC1,4.5%,-4.1%,25.1µM*!,-5.0%,x,6.8%
CC(C)(C)C(=O)C1C(=O)c2ccccc2C1=O,10µM*,-1.1%,x,5.1%,x,x
COc1ccc(O)c(/C=N/n2c(-c3ccco3)csc2=Nc2cccnc2)c1,2.6%,-3.2%,-12.5%,-3.6%,-20.2%,-3.1%
CCCCCn1c(N)c(-c2nc3ccccc3o2)c2c([N+](=O)[O-])nn(C)c(=O)c21,-10.5%,7.2%,u,-1.2%,-17.9%,15.8µM*
CC1CCN(CCCn2c(=S)[nH]c3c(sc4ccccc43)c2=O)CC1,-10.3%,-4.1%,-4.4%,7.5%,-2.4%,-7.6%
O=C1/C(=C\c2ccco2)SC(=S)N1C1CCS(=O)(=O)C1 (stereo not drawn),23.6%,20µM*,28.2µM*,u,u,-14.7%
Cc1ccc(CSc2nnc(-n3c(=O)c(C#N)cc4c(=O)n5cc(C)ccc5nc43)s2)cc1,x,x,x,x,x,-1.3%
N#Cc1nonc1-c1ccccc1,x,1.8%,x,x,x,x
C#CCOCCOCCOCCNc1nc(N2CCN(C(=O)[C@H]([C@@H](C)CC)n3cc([C@@H](N)CO)nn3)CC2)nc(N2CCN(C(=O)[C@H](CCCCN)n3cc([C@@H](N)C(C)CC)nn3)CC2)n1 (stereo partly drawn),3.6%,1.9%,-1.4%,-6.2%,-18.3%,21.0%
Cc1oc(-c2ccccc2Cl)nc1CN1CCCCC1c1cccnc1 (stereo not drawn),21.8%,2.3%,22.4µM*,16.0%,-10.1%,-1.5%
CN(C)c1ncc2nc(-c3ccc(Cl)cc3)c(=O)n(Cc3ccc(F)cc3)c2n1,4.2%,31.6µM*,x,-5.6%,x,1.1%
COc1ccc(Cl)cc1NC(=O)NN1CCN(C)CC1,x,13.4µM*,x,x,x,-18.1%
CCOC(=O)c1oc2ccc(S(=O)(=O)n3nc(-c4ccc(Br)cc4)cc3N)cc2c1C,x,x,x,x,x,-8.4%
O=C(O)c1cc(-c2ccc(/C=C3\NC(=O)N(c4ccc(Cl)cc4)C3=O)o2)ccc1Cl,9.1%,25.1µM*,u,u,7.94µM*,52.2%
Cc1ccc(NC(=O)Cn2cnc3c(oc4ccccc43)c2=O)cc1Cl,x,x,x,x,x,-4.0%
O=c1cc(-c2ccc(O)cc2)oc2c([C@@H]3O[C@H](CO)[C@@H](O)[C@H](O)[C@H]3O)c(O)c([C@@H]3O[C@H](CO)[C@@H](O)[C@H](O)[C@H]3O)c(O)c12,-5.3%,u,u,-8.3%,-1.5%,-1.7%
N#CC1(C#N)C(c2ccccc2)OC23CCCCCC2C1(C#N)C(=N)O3 (stereo not drawn),-14.2%,0.3%,12.7%,-3.2%,-3.5%,-7.6%

# Compound activity: PubChem, National Center for Advancing Translational Sciences (NCATS)
